Test results reported in PubChem BioAssay (NCATS).
Inconclusive results are not listed. A call without a number means that no potency is given here. A number with no mark means an inactive call. The source made the active and inactive calls. Calls come from the whole dose curve; as a rule, active = well fitted curve in the direction sought with a large enough effect; inconclusive = small, poorly fitted or top-dose-only effect, or another doubt; inactive = no such curve, though single readings can be large; an effect the other way counts as inactive or inconclusive.

What was measured:
[1] = biological target: Aldehyde dehydrogenase, mitochondrial (Homo sapiens) (UniProt P05091); test: qHTS for Inhibitors of the Aldehyde Dehydrogenase Family (ALDH2) Primary screen (AID 2061308); settings: ALDH2 enzyme inhibition qHTS, 1536-well; series mostly up to 56 µM; note: nearly all actives have a fitted effect of over 55% in size
[2] = biological target: Retinaldehyde dehydrogenase 3 (Homo sapiens) (UniProt P47895); test: qHTS for Inhibitors of the Aldehyde Dehydrogenase Family (ALDH1A3) Primary screen (AID 2061315); settings: ALDH inhibition qHTS; series mostly up to 56 µM

SMILES: CN1CCCC1CCOC(c1cc2nccc(C(=O)O)c2[nH]1)c1ccccc1Cl (stereo not given)
- Potency [1]: inactive
- Potency [2]: inactive

SMILES: C=C1[C@@H](C)[C@H]2[C@H](Cc3ccccc3)NC(=O)[C@]23[C@H](OC(C)=O)/C=C/[C@](C)(O)C(=O)[C@@H](C)C/C=C/[C@H]3[C@@H]1O
- Potency [1]: inactive
- Potency [2]: inactive

SMILES: CCOC(=O)C1CCN(C(=O)C2(NC(=O)Nc3ccccc3Cl)CCCC2)CC1
- Potency [1]: inactive
- Potency [2]: inactive

SMILES: C[C@@H](CN1CCC(n2c(=O)[nH]c3cc(Br)ccc32)CC1)NC(=O)[C@@H]1C[C@H]1c1ccccc1
- Potency [1]: inactive
- Potency [2]: inactive

SMILES: N#Cc1ccc(NC(=O)Nc2nnc(-c3ccncc3)s2)cc1C(F)(F)F
- Potency [1]: inactive
- Potency [2]: inactive

SMILES: COC(=O)C1(C)CCC(O)C2(C)c3cc(O)c(C(C)C)cc3C(O)C(OC(C)=O)C12 (stereo not given)
- Potency [1]: inactive
- Potency [2]: inactive

SMILES: CC[C@H](C)[C@H](NC(=O)[C@H]1CCCCN1C)C(=O)N(COC(=O)CC(C)C)[C@H](C[C@@H](OC(C)=O)c1nc(C(=O)N[C@@H](Cc2ccc(O)cc2)C[C@H](C)C(=O)O)cs1)C(C)C
- activity change, negative = inhibition [1]: -2.41% [at 1.12 µM]
- activity change, negative = inhibition [2]: 6.02% [at 1.12 µM]

SMILES: C/C=C(\C)C(=O)O[C@H]1CC2C(=C1C)[C@H]1OC(=O)[C@](C)(O)[C@]1(O)[C@H](OC(=O)CCC)C[C@@]2(C)OC(C)=O (stereo not given in full)
- Potency [1]: inactive
- Potency [2]: inactive

SMILES: Cc1ccc2nc(NC3=NC(c4[nH]ncc4Cl)C4=C(CCCC4=O)N3)oc2c1 (stereo not given)
- Potency [1]: inactive
- Potency [2]: inactive

SMILES: CCc1nn2c(=O)c(F)c(N3CCNCC3)nc2s1
- Potency [1]: inactive
- Potency [2]: inactive

SMILES: CO[C@@H]1[C@H](O)[C@@H](O[C@@H]2C[C@H]3CC[C@@H]4C(CC[C@]5(C)[C@@H](C6=CC(=O)OC6)CC[C@]45O)[C@@]3(C)[C@H](O)C2)O[C@H](C)[C@@H]1O[C@@H]1O[C@H](CO)[C@@H](O)[C@H](O)[C@H]1O (stereo not given in full)
- Potency [1]: inactive
- Potency [2]: inactive

SMILES: COC1C(O)C(C)OC(OC2C(CO)O[C@@H](O[C@@H]3CC4CCC5C(CC[C@]6(C)[C@@H](C7=CC(=O)OC7)CC[C@]56O)[C@@]4(C)[C@H](OC(C)=O)C3)C(O)C2O)C1O (stereo not given in full)
- Potency [1]: inactive
- Potency [2]: inactive

SMILES: COc1cccc(CNc2ccc(S(=O)(=O)Nc3ccc4ccccc4c3)cc2)c1O
- Potency [1]: inactive
- Potency [2]: inactive

SMILES: C[C@H]1CC[C@@H]2[C@@H](C)[C@H]3[C@H](C[C@H]4[C@@H]5CC=C6CC(O[C@@H]7O[C@H](CO)[C@@H](O)[C@H](O[C@@H]8O[C@H](CO)[C@@H](O)[C@H](O)[C@H]8O)[C@@H]7O[C@@H]7O[C@@H](C)[C@H](O)[C@@H](O)[C@H]7O)CC[C@]6(C)[C@H]5CC[C@]34C)N2C1 (stereo not given in full)
- Potency [1]: inactive
- Potency [2]: inactive

SMILES: COC1CC(O[C@H]2CC[C@@]3(C)C(CCC4C3CC[C@]3(C)C(C5=CC(=O)OC5)CCC43O)C2)OC(C)C1OC1OC(COC2OC(CO)C(O)C(O)C2O)C(O)C(O)C1O (stereo not given in full)
- Potency [1]: inactive
- Potency [2]: inactive

SMILES: Oc1ccc2c3c1O[C@H]1c4[nH]c5c(N=C=S)cccc5c4C[C@@]4(O)[C@@H](C2)N(CC2CC2)CC[C@]314
- Potency [1]: inactive
- Potency [2]: inactive

SMILES: COC1CC(OC2CCC3(C=O)C(CCC4C3CCC3(C)C(C5=CC(=O)OC5)CCC43O)C2)OC(C)C1OC1OC(CO)C(O)C(O)C1O (stereo not given)
- Potency [1]: inactive
- Potency [2]: inactive

SMILES: O=C1CCCC2=C1C(c1[nH]ncc1Cl)N=C(Nc1nc3ccc(F)cc3o1)N2 (stereo not given)
- Potency [1]: inactive
- Potency [2]: inactive

SMILES: C=C(CO)[C@@]12O[C@@H]1[C@@]1(C)C(=CC2=O)CC[C@@H](O)[C@@H]1C
- Potency [1]: inactive
- Potency [2]: inactive

SMILES: CO[C@@H]1C[C@H](O[C@H]2CC[C@@]3(C)C(CCC4C3CC[C@]3(C)[C@@H](C5=CC(=O)OC5)[C@@H](OC(C)=O)CC43O)C2)O[C@H](C)[C@@H]1O[C@H]1O[C@H](CO[C@@H]2O[C@H](CO)[C@@H](O)[C@H](O)[C@H]2O)[C@@H](O)[C@H](O)[C@H]1O (stereo not given in full)
- Potency [1]: inactive
- Potency [2]: inactive

SMILES: OC(CNc1ccccc1)Cn1c2ccc(Br)cc2c2cc(Br)ccc21 (stereo not given)
- Potency [1]: inactive
- Potency [2]: inactive

SMILES: CCN1CCN(C(c2ccc(Cl)cc2)c2ccc(Cl)cc2)CC1
- Potency [1]: inactive
- Potency [2]: inactive

SMILES: O=C(Nc1ncc(Cc2ccc(C(F)(F)F)cc2)s1)c1cnc(-c2ccccc2)o1
- Potency [1]: inactive
- Potency [2]: inactive

SMILES: CC(=O)OC[C@]12C[C@H](OC(C)=O)C(C)=C[C@H]1O[C@@H]1[C@H](O)[C@@H](O)[C@@]2(C)[C@]12CO2
- Potency [1]: inactive
- Potency [2]: inactive

SMILES: COC1CC(O[C@H]2CC[C@@]3(C)C(CCC4C3CC[C@]3(C)[C@@H](C5=CC(=O)OC5)CC[C@]43O)C2)OC(C)C1O (stereo not given in full)
- Potency [1]: inactive
- Potency [2]: inactive

SMILES: CC1=C(C(=O)Nc2nncs2)C(c2nn(C)cc2Cl)N=C(Nc2nc3ccccc3o2)N1 (stereo not given)
- Potency [1]: inactive
- Potency [2]: inactive

SMILES: Cc1sc2c(c1C)C(c1ccc(Cl)cc1)=N[C@@H](CC(=O)Nc1ccc(O)cc1)c1nnc(C)n1-2
- Potency [1]: inactive
- Potency [2]: inactive

SMILES: C/C=C(\C)C(=O)OC1C2C3(C)CCC(OC4CC(OC)C(OC5OC(C)C(O)C(OC)C5O)C(C)O4)CC3CCC23OC32CCC(C(C)=O)C2(C)C1OC(=O)/C(C)=C/C (stereo not given)
- Potency [1]: inactive
- Potency [2]: inactive

SMILES: C[C@@H]1CCC/C=C/[C@H]2C[C@@H](O)C[C@@H]2[C@@H](O)/C=C/C(=O)O1
- Potency [1]: inactive
- Potency [2]: inactive

SMILES: C=C1[C@@H](O)[C@]2(O)OC[C@]34C2[C@]2(C)C(C[C@H]3OC(=O)[C@H](O)[C@@]14O)C(C)=CC(=O)[C@H]2O (stereo not given in full)
- Potency [1]: inactive
- Potency [2]: inactive

SMILES: COc1ccc(CCNCc2ccc(OC)c3ccccc23)cc1
- Potency [1]: inactive
- Potency [2]: inactive

SMILES: Cc1nnc2n1-c1sc(CCc3ccc(CC(C)C)cc3)cc1C(c1ccccc1Cl)=NC2C (stereo not given)
- Potency [1]: inactive
- Potency [2]: inactive

SMILES: N#Cc1ccc(NC(=O)Nc2nnc(-c3ccncc3)s2)cc1Br
- Potency [1]: inactive
- Potency [2]: inactive

SMILES: CC[C@H]1C2CC3[C@@H]4N(C)c5ccccc5[C@]45C[C@@H]([C@H]2[C@H]5O)N3[C@H]1O
- Potency [1]: inactive
- Potency [2]: inactive

SMILES: CN1C(=O)C(Cc2ccc3ccccc3c2)N=C(c2ccc(O)cc2)c2cc(Cl)ccc21 (stereo not given)
- Potency [1]: inactive
- Potency [2]: inactive

SMILES: O=C(O)CCCCCCNC1c2ccccc2CCc2ccccc21
- Potency [1]: inactive
- Potency [2]: inactive

SMILES: CCOc1ccc(CCNC(=O)c2cc3ccccc3n2Cc2cccc(C)c2)cc1OCC
- Potency [1]: inactive
- Potency [2]: inactive

SMILES: COC(=O)C12C(=O)C(C)(O)C(=O)C1(C)C(C)=CC1C34CCC(OC3=O)C(C)(C)C4CCC12C (stereo not given)
- Potency [1]: inactive
- Potency [2]: inactive

SMILES: CC(=O)O[C@H]1C[C@@H](C)O[C@H]2O[C@@H]3CC4CC[C@@H]5C(CC[C@]6(C)[C@@H](C7=CC(=O)OC7)CC[C@]56O)[C@@]4(C=O)C[C@H]3O[C@]21O (stereo not given in full)
- Potency [1]: inactive
- Potency [2]: inactive

SMILES: CCc1nn2c(=O)cc(N3CCN(C)CC3)nc2s1
- Potency [1]: inactive
- Potency [2]: inactive

SMILES: CCOc1ccc(CCNC(=O)c2ccc(Oc3ccccc3)cc2)cc1OCC
- Potency [1]: inactive
- Potency [2]: inactive

SMILES: Cc1ccccc1[C@@H](C(=O)NC1CCCCC1)N(C(=O)Cn1ccnc1C)c1cccc(F)c1
- Potency [1]: inactive
- Potency [2]: inactive

SMILES: C[C@H]1O[C@@H](O[C@H]2CC[C@]3(C=O)C4CC[C@]5(C)[C@@H](C6=CC(=O)OC6)CC[C@]5(O)[C@@H]4CC[C@]3(O)C2)C[C@@H](O)[C@@H]1O (stereo not given in full)
- Potency [1]: inactive
- Potency [2]: inactive

SMILES: CCc1nn2c(=O)c(C)c(N3CCNCC3)nc2s1
- Potency [1]: inactive
- Potency [2]: inactive

SMILES: CCOc1ccc(CCNC(=O)c2cc3ncccc3n2Cc2cccc(C)c2)cc1OCC
- Potency [1]: inactive
- Potency [2]: inactive

SMILES: CO[C@H]1[C@H](O)[C@H](O[C@H]2CC[C@]3(C=O)C4CC[C@]5(C)[C@H](C6=CC(=O)OC6)CC[C@]5(O)C4CC[C@@H]3C2)O[C@@H](C)[C@@H]1O (stereo not given in full)
- Potency [1]: inactive
- Potency [2]: inactive

SMILES: S=P(c1ccccc1)(c1ccccc1)c1c[n+](Cc2ccccc2)c2ccccn12
- Potency [1]: inactive
- Potency [2]: inactive

SMILES: CC(=O)Nc1ncc(S(=O)(=O)N2CCOCC2)s1
- Potency [1]: inactive
- Potency [2]: inactive

SMILES: CC(=O)OC[C@]12C[C@H](OC(=O)CC(C)C)C(C)=C[C@H]1O[C@@H]1[C@H](O)[C@@H](O)[C@@]2(C)[C@]12CO2
- Potency [1]: inactive
- Potency [2]: inactive

SMILES: CCOc1ccc(CCNC(=O)c2cc3ccccc3n2Cc2ccccn2)cc1OCC
- Potency [1]: inactive
- Potency [2]: inactive

SMILES: Cc1cccc(-n2cnc3cc(C(=O)N4CCCC(C)C4)ccc32)c1 (stereo not given)
- Potency [1]: inactive
- Potency [2]: inactive

SMILES: S=P(c1ccccc1)(c1ccccc1)c1cnc2ccccn12
- Potency [1]: inactive
- Potency [2]: inactive

SMILES: CCCCCOc1cc2c(cc1-c1cc(/C=C/C(=O)O)ccc1O)C(C)(C)CCC2(C)C
- Potency [1]: inactive
- Potency [2]: inactive

SMILES: CO[C@H]1[C@H](O)[C@H](O[C@H]2CC[C@]3(C)C4CC[C@]5(C)[C@H](C6=CC(=O)OC6)CC[C@]5(O)C4CC[C@@H]3C2)O[C@@H](C)[C@@H]1O (stereo not given in full)
- Potency [1]: inactive
- Potency [2]: inactive

SMILES: COC(=O)c1ccc(O)c2ncc(N3CCN(C)CC3)cc12
- Potency [1]: inactive
- Potency [2]: inactive

SMILES: C/C=C(\C)C(=O)O[C@@H]1[C@@H](C)[C@]2(O)C3C=C(C)C(=O)[C@@]3(O)CC(CO)=C[C@H]2C2C(C)(C)[C@@]21OC(=O)C(C)CC (stereo not given in full)
- Potency [1]: inactive
- Potency [2]: inactive

SMILES: C=C1[C@@H](C)C2[C@H](Cc3ccccc3)NC(=O)[C@@]23C(/C=C/C[C@H](C)C[C@@](C)(O)/C=C/[C@@H]3OC(C)=O)[C@@H]1O (stereo not given in full)
- Potency [1]: inactive
- Potency [2]: inactive

SMILES: Cc1nn2c(=O)cc(N3CCNCC3)nc2s1
- Potency [1]: inactive
- Potency [2]: inactive

SMILES: C[C@]12CC[C@H](O)C[C@H]1CC[C@@H]1[C@@H]2[C@H](O)C[C@]2(C)[C@@H](c3ccc(=O)oc3)CC[C@]12O
- Potency [1]: inactive
- Potency [2]: inactive

SMILES: O=C(N[C@@H]1N=C(c2ccccc2F)c2cccc3c2N(CC3)C1=O)c1cc2ccccc2[nH]1
- Potency [1]: inactive
- Potency [2]: inactive
